# In PubChem BioAssay (EPA / NIEHS):
# Several values for one entry are separate records, joined by “and”; a condition that tells them apart may be missing. Identical values can stand only once. Inconclusive results are not listed. The source holds several records for some structures; these can differ, active in one and inactive in another. Activity calls are given as the source filed them. The calls were made as follows, unless noted: active = hit-call score of the fitted dose curve at least 0.9, where 1 is the maximum; inactive = score below 0.9.
# Assay: CCTE_Shafer_MEA_acute_LDH: CCTE's Lactate Dehydrogenase Assay for Cytotoxicity in the Neural Acute Assay, Shafer Lab (AID 2284086; active = hit-call score of the fitted dose curve at least 0.9, where 1 is the maximum;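 also: active means LDH release rises above DMSO vehicle level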)
# In short: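 Cytotoxicity readout: spectrophotometric LDH activity in supernatant of rat primary cortical neurons, post-plating day 13 or 15, sampled after 40 min compound exposure; signal gain relative to DMSO baseline.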
SMILES,outcome,AC50
ClC1=C(Cl)[C@]2(Cl)[C@@H]3[C@@H]4C[C@@H]([C@H]5O[C@@H]45)[C@@H]3[C@@]1(Cl)C2(Cl)Cl,inactive,–
CC#Cc1cc(C)nc(Nc2ccccc2)n1,inactive,–
CC(C)C(=O)OCC(C)(C)C(OC(=O)C(C)C)C(C)C (stereo unspecified),inactive,–
c1ccc(-c2ccccc2)cc1,inactive,–
COc1ccc(O)c(C(C)(C)C)c1,inactive,–
CCSC(=O)N(CC)C1CCCCC1,inactive,–
Nc1ccc(-c2ccc(N)cc2)cc1,inactive,–
ClC1=C(Cl)[C@]2(Cl)[C@@H]3[C@@H](Cl)[C@H]4O[C@H]4[C@@H]3C1(Cl)C2(Cl)Cl,inactive,–
CCCN(CCC)N=O,inactive,–
CCCCCCCCCC[N+](C)(C)CCCCCCCCCC,–,31.3 µM (active)
CN(C)CCO,inactive,–
Clc1ccc(C(Cl)(Cl)Cl)cc1,inactive,–
CO/C=C(/C(=O)OC)c1ccccc1COc1cccc(C(F)(F)F)n1,inactive,–
ClC(Cl)=C(c1ccc(Cl)cc1)c1ccc(Cl)cc1,inactive,–
CCC(C)c1cc([N+](=O)[O-])cc([N+](=O)[O-])c1O (stereo unspecified),inactive,–
O=C(N[C@H]1CN2CCC1CC2)c1cc2ccoc2cn1,inactive,–
CCC(C)(c1ccc(O)cc1)c1ccc(O)cc1,inactive,–
CCCCCCCCCc1ccc(O)cc1,inactive,–
C=CC(N)=O,inactive,–
CCC(C)(CC)c1cc(NC(=O)c2c(OC)cccc2OC)on1,inactive,–
O=C(O)C(F)(F)C(F)(F)C(F)(F)C(F)(F)C(F)(F)F,inactive,–

# Assay: CCTE_Shafer_MEA_dev_mutual_information_norm: CCTE's Neural Network Formation Assay for Mutual Information Normalization, Shafer Lab (AID 2284091);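 as to AC50: mutual information between electrodes summarised as area under curve across four recording days; potency is for a decrease in mutual information relative to DMSO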
# In short: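 Shared information across electrodes, tracked on days 5, 7, 9 and 12 of network development and collapsed as trapezoidal area under the curve. Rat cortical cultures were treated continuously from plating, with treatment renewed at feeds on DIV 5 and 9; DMSO baseline, negative-direction fit.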
SMILES,outcome,AC50
O=S(=O)(O)C(F)(F)C(F)(F)C(F)(F)C(F)(F)C(F)(F)C(F)(F)F,inactive,–
ClC1=C(Cl)[C@]2(Cl)[C@@H]3[C@@H]4C[C@@H]([C@H]5O[C@@H]45)[C@@H]3[C@@]1(Cl)C2(Cl)Cl,–,15 µM (active)
Clc1ccc(C(c2ccccc2Cl)C(Cl)(Cl)Cl)cc1 (stereo unspecified),–,0.0113 µM (active)
COc1ccc(O)c(C(C)(C)C)c1,inactive,–
Oc1ccc(C(c2ccc(O)cc2)(C(F)(F)F)C(F)(F)F)cc1,inactive,–
O=S(=O)(O)C(F)(F)C(F)(F)C(F)(F)C(F)(F)F,inactive,–
ClC1=C(Cl)[C@]2(Cl)[C@@H]3[C@H]4C[C@H]([C@@H]5O[C@H]45)[C@@H]3[C@@]1(Cl)C2(Cl)Cl,inactive,–
ClC1=C(Cl)[C@]2(Cl)[C@@H]3[C@@H](Cl)[C@H]4O[C@H]4[C@@H]3C1(Cl)C2(Cl)Cl,inactive,–
NS(=O)(=O)C(F)(F)C(F)(F)C(F)(F)C(F)(F)C(F)(F)C(F)(F)C(F)(F)C(F)(F)F,inactive,–
c1cc2ccc3cccc4ccc(c1)c2c34,inactive,–
CO/C=C(/C(=O)OC)c1ccccc1COc1cccc(C(F)(F)F)n1,–,183 nM (active) and 312 nM (active)
ClC(Cl)=C(c1ccc(Cl)cc1)c1ccc(Cl)cc1,–,2.19 µM (active)
CCC(C)(c1ccc(O)cc1)c1ccc(O)cc1,inactive,–
O=C(O)C(F)(F)C(F)(F)C(F)(F)C(F)(F)C(F)(F)C(F)(F)C(F)(F)C(F)(F)F,inactive,–
C=CC(N)=O,inactive,–
O=C(O)C(F)(F)C(F)(F)C(F)(F)C(F)(F)C(F)(F)F,inactive,–
CCOP(=S)(OCC)SCSC(C)(C)C,–,23.4 µM (active) and 21.7 µM (active)

# Assay: CCTE_Shafer_MEA_dev_correlation_coefficient_mean: CCTE's Neural Network Formation Assay for Mean Correlation Coefficient, Shafer Lab (AID 2284093);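 as to AC50: well mean pairwise spike train correlation integrated as AUC over recording days 5 to 12; potency fitted for loss of correlation relative to DMSO vehicle wells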
# In short: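 Spontaneous activity recorded on days 5, 7, 9 and 12 post-plating; pairwise spike correlations are averaged across active electrodes and collapsed to an area-under-curve. Rat cortical cultures are dosed from plating through 12 days, with compound renewed at media changes.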
SMILES,outcome,AC50
O=S(=O)(O)C(F)(F)C(F)(F)C(F)(F)C(F)(F)C(F)(F)C(F)(F)F,inactive,–
ClC1=C(Cl)[C@]2(Cl)[C@@H]3[C@@H]4C[C@@H]([C@H]5O[C@@H]45)[C@@H]3[C@@]1(Cl)C2(Cl)Cl,–,23.6 µM (active)
Clc1ccc(C(c2ccccc2Cl)C(Cl)(Cl)Cl)cc1 (stereo unspecified),–,0.199 µM (active)
COc1ccc(O)c(C(C)(C)C)c1,inactive,–
Oc1ccc(C(c2ccc(O)cc2)(C(F)(F)F)C(F)(F)F)cc1,inactive,–
O=S(=O)(O)C(F)(F)C(F)(F)C(F)(F)C(F)(F)F,inactive,–
ClC1=C(Cl)[C@]2(Cl)[C@@H]3[C@H]4C[C@H]([C@@H]5O[C@H]45)[C@@H]3[C@@]1(Cl)C2(Cl)Cl,inactive,–
ClC1=C(Cl)[C@]2(Cl)[C@@H]3[C@@H](Cl)[C@H]4O[C@H]4[C@@H]3C1(Cl)C2(Cl)Cl,–,27.5 µM (active)
NS(=O)(=O)C(F)(F)C(F)(F)C(F)(F)C(F)(F)C(F)(F)C(F)(F)C(F)(F)C(F)(F)F,inactive,22.6 µM (active)
c1cc2ccc3cccc4ccc(c1)c2c34,inactive,–
CO/C=C(/C(=O)OC)c1ccccc1COc1cccc(C(F)(F)F)n1,–,244 nM (active) and 459 nM (active)
ClC(Cl)=C(c1ccc(Cl)cc1)c1ccc(Cl)cc1,–,3.9 µM (active)
CCC(C)(c1ccc(O)cc1)c1ccc(O)cc1,inactive,–
O=C(O)C(F)(F)C(F)(F)C(F)(F)C(F)(F)C(F)(F)C(F)(F)C(F)(F)C(F)(F)F,inactive,–
C=CC(N)=O,inactive,–
O=C(O)C(F)(F)C(F)(F)C(F)(F)C(F)(F)C(F)(F)F,inactive,–
CCOP(=S)(OCC)SCSC(C)(C)C,–,23.3 µM (active) and 24.2 µM (active)
